For one assay, the system named is LXRb homodimer (NR concentration 270 nM). Nature of the assay: PBM binding z-score (relative to random genomic background probes); higher = stronger binding; sequences stand for … in GC…GCGATTGACAGCGTAGAATGAAGG
The gist of the method:
(§1)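 On custom Agilent 4×180K arrays, double-stranded probes with 34-nt variable regions carried direct-repeat seeds, single-nucleotide variants, half-site ablations or random human genomic background. Ligand-free nuclear receptor dimers were applied for 1 h, and binding was read with antibodies against each partner (one per run). Binding z-scores come from regression-normalized fluorescence, with the random background probes as reference.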
Sequence TCTTGCAGATCAAAGGTTAAGAAAGCCGAAGCCT returned a PBM binding z-score of -0.606.

The sequence CCGAGTGGGTTATGGGGCATTCAGGCAACGGTGA displayed a PBM binding z-score of -0.129.

For the sequence ATCTCTAGGTAAAGTTCACTGAAAGATCGATAGA, the PBM binding z-score was 1.29.

TGAATGAGGTGATAAGATCAGGGAACGTTGCAAA returned a PBM binding z-score of -0.466.

AGCATGAGGTTATACGTAGATCAGGGAAGAAAGT registered a PBM binding z-score of 0.257.

As to AGTCGAAGTTCAGGACGAGGTAACGTAAAGCACG, the PBM binding z-score is -0.831.

As to CCGACTGGGACATAAGGTTACCATAAGCCAGCCC, the PBM binding z-score is -0.915.

As to ATACCAAGGTGGTCGTGAGGTCGTTGATACTAAC, the PBM binding z-score was -0.378.

The sequence AAAATGAGGTTATTAAGATCAGGGAATTGCGGTC had a PBM binding z-score of -0.0347.

GCTGCTAGGTCAGTTTGGTCAGCTAACGGGTACG returned a PBM binding z-score of 0.134.

As for TCATGTAGGTAAAGGTGAAAGTCGAACGATATGA, the PBM binding z-score is -0.337.

In turn, CAAACTAGTTCACCGGAAGGTCAAAGTCCGCATG yielded a PBM binding z-score of 1.66.

CGTCCAAGTTCAGAGAGGTCAGTGAATGCCGAGT registered a PBM binding z-score of 0.431.

Turning to CCTCGGAGGACTACAGGAGGTCAGAGCTGCCAGA, the PBM binding z-score was -0.728.

TGAATGAGGTTATAAGCTCAGGGAACGTTGCAAA: the PBM binding z-score was -0.391.

Sequence CGTCCAAGTTCAGCAGGTCAGTGAAAGCGACGTG had a PBM binding z-score of -0.267.

AATGCAGGGTCACTAGGCCAGAGTAGGTACGAAT registered a PBM binding z-score of 0.179.

Turning to TAGTCTAGGTCATGGGCCAGTATACCACGCGAAC, the PBM binding z-score worked out at 1.74.

Regarding CGAACTGGGTCATTGACAGGACAGTGAATAGTAA, the PBM binding z-score was -0.438.

For the sequence AGAACGACGGCACGCTGAGTTGATAGCAGAGTAG, the PBM binding z-score was -1.06.

Turning to TAGCCTACGTCAGATCGGGCCAGTATACGCTATA, the PBM binding z-score was -0.669.

Sequence TAAGACAGGTGAAGGTAACTCAGGTACGCAGTCG returned a PBM binding z-score of 1.51.

With TGAATCAGGTTATAAGATCAGGGAACGTTGCAAA, the PBM binding z-score was -0.425.

ACTAGCAGGCCAGGTTTGGGTCACTCAAACAAAG registered a PBM binding z-score of -0.651.

Take TCTTGTAGATCAAAAGGAGGTTAAGAAAGATCGA: the PBM binding z-score was -0.229.

Consider TTACCAAGGTGAAAGGACGTTGATGCACGCCTTG, for which the PBM binding z-score is -0.801.

In the case of ATCGAAAGGTAGTGAGGTGAGTATACAGAAAGGC, the PBM binding z-score is -0.154.

For ACTAGCAGGCCAAGTTTGGGTCAATCAAACAAAG, the PBM binding z-score is -1.03.

CGAACTAGGTCATTGACAGGAGAGTGAATAGTAA registered a PBM binding z-score of -0.158.

As for GCATATAGGTAATACAAGGGGAAAGTCCGATTGT, the PBM binding z-score was -0.118.

Take CAAACTAGGTCAAGGTCATAGTCGGTTTGTGCCA: the PBM binding z-score worked out at 1.07.

CAAACTAGCTCAAAGGTCAAAGTCGAGCCAACCA yielded a PBM binding z-score of 2.54.

TAGCTTAGGTCATTGGGCCAGTATAGTACGCATC gave a PBM binding z-score of 0.994.

With TGAATGAGGTTAAAGATCGGGGAACGTGGCGTCG, the PBM binding z-score worked out at 0.61.

As to CAGCCTAGATCAGGGCCAGTATAGGAGGAACGTT, the PBM binding z-score was -1.15.

Regarding ACTATTAGTTGAGACAAGGGCAACCGATAGGTTG, the PBM binding z-score came out at 0.202.

With GGAACGAGGGCATTCGAGTTGGTAGCATGGCGAT, the PBM binding z-score was -1.08.

Take ATCTCTAGGTAAAAATTCAGTGAATCCCGAGGAT: the PBM binding z-score turned out to be 0.956.

Take CCTACAGGGCCACGAAAGGTCATTGATTCAGTGA: the PBM binding z-score came out at 0.292.

As for CGTCCAAGGTCAATGCTAGGTCAGTGAGAGCATT, the PBM binding z-score was determined as 0.966.

Another assay deals with PPARa:RXRa (NR concentration 270 nM, RXRa partner concentration 90 nM). Described as above. The gist of the method: as §1
TCTTGCAGATCAAAGGTTAAGAAAGCCGAAGCCT returned a PBM binding z-score of 4.12.

In turn, CCGAGTGGGTTATGGGGCATTCAGGCAACGGTGA returned a PBM binding z-score of 1.74.

Consider ATCTCTAGGTAAAGTTCACTGAAAGATCGATAGA, for which the PBM binding z-score is 3.64.

TGAATGAGGTGATAAGATCAGGGAACGTTGCAAA gave a PBM binding z-score of 1.08.

The sequence AGCATGAGGTTATACGTAGATCAGGGAAGAAAGT gave a PBM binding z-score of 2.43.

The sequence AGTCGAAGTTCAGGACGAGGTAACGTAAAGCACG gave a PBM binding z-score of 1.49.

Take CCGACTGGGACATAAGGTTACCATAAGCCAGCCC: the PBM binding z-score worked out at 1.21.

ATACCAAGGTGGTCGTGAGGTCGTTGATACTAAC yielded a PBM binding z-score of 1.21.

As for AAAATGAGGTTATTAAGATCAGGGAATTGCGGTC, the PBM binding z-score came out at 2.8.

In turn, GCTGCTAGGTCAGTTTGGTCAGCTAACGGGTACG registered a PBM binding z-score of 0.943.

Sequence TCATGTAGGTAAAGGTGAAAGTCGAACGATATGA displayed a PBM binding z-score of 3.46.

For CAAACTAGTTCACCGGAAGGTCAAAGTCCGCATG, the PBM binding z-score was 4.24.

In turn, CGTCCAAGTTCAGAGAGGTCAGTGAATGCCGAGT gave a PBM binding z-score of 3.19.

CCTCGGAGGACTACAGGAGGTCAGAGCTGCCAGA came in with a PBM binding z-score of 1.8.

TGAATGAGGTTATAAGCTCAGGGAACGTTGCAAA registered a PBM binding z-score of 2.67.

In the case of CGTCCAAGTTCAGCAGGTCAGTGAAAGCGACGTG, the PBM binding z-score is 2.49.

In the case of AATGCAGGGTCACTAGGCCAGAGTAGGTACGAAT, the PBM binding z-score worked out at 5.78.

Regarding TAGTCTAGGTCATGGGCCAGTATACCACGCGAAC, the PBM binding z-score was 4.88.

Take CGAACTGGGTCATTGACAGGACAGTGAATAGTAA: the PBM binding z-score came out at 4.39.

Regarding AGAACGACGGCACGCTGAGTTGATAGCAGAGTAG, the PBM binding z-score is -0.667.

As for TAGCCTACGTCAGATCGGGCCAGTATACGCTATA, the PBM binding z-score was -0.78.

TAAGACAGGTGAAGGTAACTCAGGTACGCAGTCG had a PBM binding z-score of 0.916.

TGAATCAGGTTATAAGATCAGGGAACGTTGCAAA gave a PBM binding z-score of 0.709.

Sequence ACTAGCAGGCCAGGTTTGGGTCACTCAAACAAAG registered a PBM binding z-score of 0.985.

TCTTGTAGATCAAAAGGAGGTTAAGAAAGATCGA registered a PBM binding z-score of 1.81.

As for TTACCAAGGTGAAAGGACGTTGATGCACGCCTTG, the PBM binding z-score came out at 1.72.

In the case of ATCGAAAGGTAGTGAGGTGAGTATACAGAAAGGC, the PBM binding z-score turned out to be 0.153.

As to ACTAGCAGGCCAAGTTTGGGTCAATCAAACAAAG, the PBM binding z-score came to 1.55.

As for CGAACTAGGTCATTGACAGGAGAGTGAATAGTAA, the PBM binding z-score is 4.89.

For GCATATAGGTAATACAAGGGGAAAGTCCGATTGT, the PBM binding z-score was determined as 0.754.

As to CAAACTAGGTCAAGGTCATAGTCGGTTTGTGCCA, the PBM binding z-score was found to be 5.92.

For the sequence CAAACTAGCTCAAAGGTCAAAGTCGAGCCAACCA, the PBM binding z-score was 6.14.

On to TAGCTTAGGTCATTGGGCCAGTATAGTACGCATC, for which the PBM binding z-score was determined as 4.09.

TGAATGAGGTTAAAGATCGGGGAACGTGGCGTCG: the PBM binding z-score amounted to 4.29.

Turning to CAGCCTAGATCAGGGCCAGTATAGGAGGAACGTT, the PBM binding z-score is -0.772.

ACTATTAGTTGAGACAAGGGCAACCGATAGGTTG had a PBM binding z-score of 0.0106.

GGAACGAGGGCATTCGAGTTGGTAGCATGGCGAT had a PBM binding z-score of 1.06.

In turn, ATCTCTAGGTAAAAATTCAGTGAATCCCGAGGAT returned a PBM binding z-score of 0.272.

For the sequence CCTACAGGGCCACGAAAGGTCATTGATTCAGTGA, the PBM binding z-score was found to be 4.51.

With CGTCCAAGGTCAATGCTAGGTCAGTGAGAGCATT, the PBM binding z-score came to 5.13.
